Source: PubChem (several laboratories)
Compounds with a hit are over-represented: about 2.4% of the library has one in this group of screens.
Rpn11 block – Rpn11 (PSMD14) deubiquitinase inhibitors, primary screen, biochemical, fluorescence polarization, uHTS; 360,000 tested, 0.59% active; human 26S proteasome, Ub4-pepOG fluorescence polarization; 20S core pre-blocked with epoxomicin; 26S proteasome non-ATPase regulatory subunit 14 (Homo sapiens), O00487; inhibition, % at 20 µM; AID 588493, 2011;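 active means inhibition at 20 µM, scaled to each plate's controls, above about 33%, limit read from the data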
Target sequence (O00487 whole entry, looked up): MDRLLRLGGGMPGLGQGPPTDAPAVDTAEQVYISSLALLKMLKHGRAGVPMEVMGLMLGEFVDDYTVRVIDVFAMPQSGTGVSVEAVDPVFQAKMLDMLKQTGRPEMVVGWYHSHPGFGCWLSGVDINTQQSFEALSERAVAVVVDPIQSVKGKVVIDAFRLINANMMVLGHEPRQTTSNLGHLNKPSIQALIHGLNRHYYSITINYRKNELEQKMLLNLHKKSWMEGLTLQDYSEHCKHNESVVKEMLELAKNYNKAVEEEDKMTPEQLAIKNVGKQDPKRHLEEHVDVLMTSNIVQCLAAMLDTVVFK
NadD block – inhibitors of S. aureus NadD, primary screen, biochemical, colorimetric, uHTS; 360,000 tested, 0.78% active; purified NadD enzyme, colorimetric absorbance read-out; inhibition, % at 20 µM; AID 602399, 2012; in the data active means inhibition above about 26%
PP5 primary – PP5 phosphatase inhibitors, primary screen, biochemical, fluorescence; inhibition, % at 6.7 µM; Serine/threonine-protein phosphatase 5 (Homo sapiens), P53041; 320,000 tested, 0.18% active; purified PP5c, OMFP substrate fluorescence;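 active means inhibition above the campaign's mean inhibition across all tested compounds plus 3 SD, cut at about 9.5% in these data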
PP1 inh – PP1-alpha phosphatase inhibitors, primary screen, counter-screen for PP5 inhibitor project, biochemical, fluorescence, OMFP substrate, single point; purified PP1alpha; AID 2235, 2010; Serine/threonine-protein phosphatase PP1-alpha catalytic subunit (Homo sapiens), P62136; 320,000 tested, 0.9% active; inhibition, % at 6.7 µM;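 active means inhibition above the mean inhibition of all tested compounds plus 3 SD, computed separately for each screening campaign, cut at about 15% in these data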
Target sequence (P62136 whole entry, looked up): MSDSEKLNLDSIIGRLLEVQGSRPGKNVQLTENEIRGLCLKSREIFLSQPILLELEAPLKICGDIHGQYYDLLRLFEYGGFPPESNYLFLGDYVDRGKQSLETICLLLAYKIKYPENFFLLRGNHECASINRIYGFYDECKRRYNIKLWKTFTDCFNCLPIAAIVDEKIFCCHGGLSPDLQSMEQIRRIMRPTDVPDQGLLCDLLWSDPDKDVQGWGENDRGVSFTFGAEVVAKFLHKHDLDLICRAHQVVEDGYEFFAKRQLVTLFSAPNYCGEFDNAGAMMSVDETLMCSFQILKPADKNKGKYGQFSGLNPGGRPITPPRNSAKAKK
PREPL inhibitor – PREPL enzyme inhibitors, primary screen, biochemical, fluorescence polarization; recombinant PREPL, fluorescence polarization activity-based probe; 320,000 tested, 0.68% active; Prolyl endopeptidase-like (Homo sapiens), Q4J6C6; inhibition, % at 5.96 µM; in the data active means inhibition above about 43%
NadD inh conf – inhibitors of S. aureus NadD, confirmation, biochemical, colorimetric, single concentration. shares compounds with NadD block. purified S. aureus NadD, colorimetric enzyme assay. 2,000 tested, 13% active. inhibition, % at 20 µM. AID 624309, 2012; in the data active means inhibition mostly above about 42%, no sharp cut-off; inactive means mostly below about 42%
Each line names hits and unclear results; the compound was inactive in the other large screens (follow-up assays come after a bar, where shown); ! = not active in a repeat.

COc1cc2c(cc1[N+](=O)[O-])-c1ccc([N+](=O)[O-])cc1C2=NNC(N)=S	NadD block 48.2 (no result: PP5 primary, PP1 inh, PREPL inhibitor) | NadD inh conf inactive
S=c1[nH]nc(Nc2cccc3ccccc23)s1	NadD block 37 | NadD inh conf inactive
COc1ccc(NC(=O)NC(=O)c2ccccc2)cc1	none
COc1ccc(-c2nc3c(c(SCC(=O)Nc4cccc(O)c4)n2)Cc2c(CO)cnc(C)c2O3)cc1	NadD block 50 | NadD inh conf inactive
CCOc1ccc(CCN2C(=S)N([C@@H](Cc3ccc(O)cc3)CN3CCCC3CN3C(=S)NC[C@@H]3Cc3ccc(O)cc3)C[C@@H]2CC(C)C)cc1 (stereo partly drawn)	NadD block 43.2 (no result: PP5 primary, PP1 inh, PREPL inhibitor) | NadD inh conf inactive
Nc1nc2c(Br)ccc(Br)c2cc1C(=O)NCc1cccc2ccccc12	NadD block 41 (no result: Rpn11 block, PP5 primary, PP1 inh, PREPL inhibitor) | NadD inh conf inactive
Cc1cc2nc(-c3ccc(F)cc3)c(Cc3cccc(Cl)c3)n2c(C)c1Br	NadD block 69 (no result: Rpn11 block, PP5 primary, PP1 inh, PREPL inhibitor) | NadD inh conf inactive
Nc1nccc(SCc2ccccc2)n1	none (no result: PP5 primary, PP1 inh, PREPL inhibitor)
Cc1ccc(NS(=O)(=O)c2cc(NC(=O)c3ccc4c(c3)NC(=O)CS4)ccc2C)c(C)c1	NadD block 34.0 | NadD inh conf inactive
O=C(Nc1c2c(nn1-c1ccc(F)cc1)CSC2)c1ccc(S(=O)(=O)N2CCOCC2)cc1	NadD block 41.8 | NadD inh conf inactive
NC(=S)N/N=C/c1ccc(-c2cc(Cl)ccc2Cl)o1	NadD block 43 | NadD inh conf inactive
COc1cc(/C=C2\SC(=O)N(c3cccc(Cl)c3)C2=O)cc([N+](=O)[O-])c1O	NadD block 26 (no result: PP5 primary, PP1 inh, PREPL inhibitor) | NadD inh conf inactive
C(=C\c1ccccc1)/C=N/Nc1nc(N2CCCCC2)nc(N2CCCCC2)n1	NadD block 35 | NadD inh conf inactive
CC1(C)C(N(O)C(=O)Nc2ccc(Cl)cc2)N(c2ccc(Cl)cc2)C(=O)N1CC(=O)NN (stereo not drawn)	none
Clc1cccc(Cc2c(-c3cccc(Br)c3)nc3ccc(Br)cn23)c1	NadD block 30 (no result: PP5 primary, PP1 inh, PREPL inhibitor) | NadD inh conf inactive
Cc1ccc(Cn2c(N)c(S(=O)(=O)c3cccs3)c3nc4ccccc4nc32)cc1	NadD block 32 | NadD inh conf inactive
C#CCN(C[C@@H]1[C@@H](OC(=O)Nc2cccs2)[C@@H](OC(=O)Nc2cccs2)Cn2c(=O)n(CCCCCC)c(=O)n21)S(=O)(=O)c1ccc(C)cc1	NadD block 30 (no result: PP5 primary, PP1 inh, PREPL inhibitor) | NadD inh conf inactive
COc1ccc(NC(=O)C2CCN(C(=O)Nc3ccccc3)CC2)cc1S(=O)(=O)N(C)C	none
COc1ccc(C#Cc2c(-c3ccsc3)oc3ccc(-c4cc(OC)c(OC)c(OC)c4)cc23)cc1	none
O=C(Nc1nc2ccc(F)cc2s1)C1CCN(S(=O)(=O)c2cc([N+](=O)[O-])ccc2Cl)CC1	NadD block 35.5 | NadD inh conf inactive
CCN(C(=O)CSc1n[nH]c(-c2ccc(OC)cc2)n1)c1c(N)n(Cc2ccccc2)c(=O)[nH]c1=O	none (no result: PP5 primary, PP1 inh, PREPL inhibitor)
CN(C)S(=O)(=O)c1ccc(C(=O)Nc2cc(S(=O)(=O)Nc3ccccc3Cl)ccc2N2CCCCC2)cc1	NadD block 28.8 | NadD inh conf inactive
Cc1[nH]n(-c2ccccc2)c(=O)c1C=Nc1ccc(S(=O)(=O)Nc2nccs2)cc1	none
COc1ccc(C2Nc3ccccc3C(=O)N2Cc2ccco2)cc1CN1C(=O)c2ccccc2C1=O (stereo not drawn)	NadD block 39! | NadD inh conf inactive
CCOC(=O)[C@]12CCC=C1N(CCC1=CCCCC1)C(=O)[C@H](CC(=O)N1CCCC1)C2	none (no result: Rpn11 block, PP5 primary, PP1 inh, PREPL inhibitor)
COc1ccc(C(=O)/C=C2\Sc3ccccc3N2C)cc1	none
CCOc1cc(/C=C(\CC(=O)O)c2nc3ccccc3s2)ccc1OCC(=O)Nc1cccc(C(F)(F)F)c1	NadD block 37 (no result: PP5 primary, PP1 inh, PREPL inhibitor) | NadD inh conf inactive
Cc1ccc(N(CC(=O)NCC2CCCO2)C(=O)CCC(=O)Nc2nccs2)cc1C (stereo not drawn)	none
CC(C)(C)N(CC#CCC(O)(c1ccccc1)c1ccccc1)CCO	none
O=C(Nc1ccc(Cl)cc1)Nc1ccc(N2CCCC2)c(S(=O)(=O)Nc2ccccc2Cl)c1	NadD block 33.0, PP1 inh 17.3 | NadD inh conf inactive
O=C(N/N=C/c1ccc([N+](=O)[O-])o1)c1cn(-c2ccccc2)nc1-c1ccc(Cl)cc1	NadD block 36 | NadD inh conf inactive
Cc1c(Cl)cccc1Nc1n[nH]c(=S)s1	NadD block 32 (no result: PP5 primary, PP1 inh, PREPL inhibitor) | NadD inh conf inactive
COC(=O)c1cnc(SCC(=O)c2ccccc2)n1C	none
CCN(CC(=O)Nc1ccc(NC(C)=O)cc1)C(=O)Cc1ccc(S(=O)(=O)N2CCOCC2)s1	none
O=C(NCCc1ccccc1)/C(=C\c1ccc([N+](=O)[O-])cc1)NC(=O)c1ccco1	none
Cc1ccccc1N1CC(C(=O)Nc2nnc(SCC(=O)Nc3nccs3)s2)CC1=O (stereo not drawn)	NadD block 40.4 | NadD inh conf inactive
CCc1ccc(NC(=O)c2cnc(SC)nc2C)cc1	none (no result: PP5 primary, PP1 inh, PREPL inhibitor)
CC(C)C[C@H]1CN([C@@H](CC(C)C)CN2CCC[C@@H]2CN2C(=S)NC[C@@H]2Cc2ccc(O)cc2)C(=S)N1CC1CCCCC1	NadD block 30 (no result: PP5 primary, PP1 inh, PREPL inhibitor) | NadD inh conf inactive
O=C(Cn1cc(C(F)(F)F)ccc1=O)Nc1ccccc1	none
CC1(C)Cc2c(c(-c3ccco3)nc3sc4c(NCCO)ncnc4c23)CO1	none
CCOc1cc(/C=N/Nc2nc(Nc3ccccc3)nc(N3CCCCC3)n2)ccc1OCC(=O)O	NadD block 33 | NadD inh conf inactive
CC(=O)c1cccc(NC(=O)N[C@@H](CC(C)C)C(=O)O)c1	none
Cc1cccc(N2CC(C(=O)Nc3nnc(SCC(=O)Nc4nccs4)s3)CC2=O)c1 (stereo not drawn)	NadD block 62.3 | NadD inh conf inactive
COc1ccc(NC(=O)c2ccc(-c3csc(C)n3)cc2)cc1	none
Cc1cccc(/C=C\c2nc3ccccc3c(=O)[nH]2)c1	none
CC(C)C[C@H]1CNC(=S)N1C[C@H]1CCCN1C[C@H](Cc1ccccc1)N1C[C@H](Cc2ccc(O)cc2)N(CC2CCCCC2)C1=S	NadD block 35 (no result: PP5 primary, PP1 inh, PREPL inhibitor) | NadD inh conf inactive
